# PubChem BioAssay (EPA / NIEHS)
# Inconclusive results are not listed. Active and inactive are the calls of the source. The calls were made as follows: active = hit-call score of the fitted dose curve at least 0.9, where 1 is the maximum; inconclusive = response in the unintended direction; inactive = score below 0.9.
# Biological target: human Ephrin type-B Receptor 1 (EphB1), EPHB1 (gene 2047) (UniProt P54762)
# Test: NVS_ENZ_hEphB1: NovaScreen (NVS) Enzymatic Assay for human Ephrin type-B Receptor 1 (EphB1) (AID 2283154)
# Procedure: NVS_ENZ_hEphB1 is a biochemical, single-readout assay that uses extracted gene-proteins in a cell-free assay. Measurements were taken 1 hour after chemical dosing in a 384-well plate.NVS_ENZ_hEphB1 is one of one assay component(s) measured or calculated from the NVS_ENZ_hEphB1 assay. It is designed to make measurements of enzyme activity, a form of enzyme reporter, as detected with fluorescence intensity signals by Fluorescence and electrophoretic mobility shift technology.Data from the assay component NVS_ENZ_hEphB1 was analyzed into 1 assay endpoint. This assay endpoint, NVS_ENZ_hEphB1, was analyzed in the positive analysis fitting direction relative to DMSO as the negative control and baseline of activity. Using a type of enzyme reporter, loss-of-signal activity can be used to understand changes in the enzymatic activity as they relate to the gene EPHB1. Furthermore, this assay endpoint can be referred to as a primary readout, because this assay has produced multiple assay endpoints where this one serves a enzymatic activity function. To generalize the intended target to other relatable targets, this assay endpoint is annotated to the kinase intended target family, where the subfamily is receptor tyrosine kinase.
# Binding assays used specific radioligands (tritiated, iodinated) with non-radioactive competitive displacement ligands in agonist or antagonist protocols (as indicated) and various reference compounds and inhibitors to titrate specific binding to receptors and transporters. Most enzyme assays (CYPs, kinases, phosphatases, proteases, HDACs) used recombinant protein and specific substrates (fluorescence mostly, some colorimetric and radioactive) and inhibitors, followed by a biochemical separation of substrate and product. All assays for the biochemical HTS were initially run in duplicate at a single concentration (10 uM for CYP450 assays and 25 uM for all others). […] Each assay was run with positive and negative controls, and concurrent controls on every plate. The follow-up (secondary) screen tested active chemical-pairs in concentration series, as well as a few additional assays not tested in the primary screen, some selected negative inactives, and several cases re-run in the concentration series for confirmatory purposes.
# Chain of human Ephrin type-B Receptor 1 (EphB1), EPHB1 (gene 2047) (P54762 whole entry, looked up): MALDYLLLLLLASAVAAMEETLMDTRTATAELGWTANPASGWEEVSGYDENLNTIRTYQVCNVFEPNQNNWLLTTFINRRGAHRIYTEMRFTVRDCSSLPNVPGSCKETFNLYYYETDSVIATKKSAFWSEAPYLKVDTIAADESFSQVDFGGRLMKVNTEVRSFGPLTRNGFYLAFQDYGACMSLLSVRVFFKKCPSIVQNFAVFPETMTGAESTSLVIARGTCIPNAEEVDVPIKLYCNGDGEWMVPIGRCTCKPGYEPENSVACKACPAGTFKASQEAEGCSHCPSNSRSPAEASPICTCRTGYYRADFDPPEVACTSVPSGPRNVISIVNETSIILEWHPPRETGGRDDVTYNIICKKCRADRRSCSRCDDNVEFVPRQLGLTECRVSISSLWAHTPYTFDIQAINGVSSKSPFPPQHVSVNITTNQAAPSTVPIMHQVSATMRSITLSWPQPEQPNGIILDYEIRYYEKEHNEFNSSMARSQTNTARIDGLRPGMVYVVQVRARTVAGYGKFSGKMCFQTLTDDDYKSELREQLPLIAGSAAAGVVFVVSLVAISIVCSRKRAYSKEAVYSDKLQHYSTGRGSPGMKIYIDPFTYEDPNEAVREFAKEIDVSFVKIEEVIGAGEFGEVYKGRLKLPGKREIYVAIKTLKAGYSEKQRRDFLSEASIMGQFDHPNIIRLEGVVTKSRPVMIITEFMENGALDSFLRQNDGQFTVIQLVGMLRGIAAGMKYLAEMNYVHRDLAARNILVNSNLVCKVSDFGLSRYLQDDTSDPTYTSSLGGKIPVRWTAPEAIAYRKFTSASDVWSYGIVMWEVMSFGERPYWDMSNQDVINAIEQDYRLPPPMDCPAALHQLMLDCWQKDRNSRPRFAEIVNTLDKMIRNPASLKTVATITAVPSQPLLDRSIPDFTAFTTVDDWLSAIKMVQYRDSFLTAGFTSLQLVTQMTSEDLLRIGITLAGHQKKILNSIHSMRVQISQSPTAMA
row,Structure (SMILES),outcome
1,CCOC(=O)C(C)OC(=O)c1cc(Oc2ccc(C(F)(F)F)cc2Cl)ccc1[N+](=O)[O-] (stereo not given),inactive
2,CN=C=S,inactive
3,Cc1nc(N(C)C)nc(OC(=O)N(C)C)c1C,inactive
4,O=C(Nc1ccccc1-c1ccc(Cl)cc1)c1cccnc1Cl,inactive
5,Cc1ccc(N=CN(C)C=Nc2ccc(C)cc2C)c(C)c1,inactive
6,Nc1c(Cl)c(F)nc(OCC(=O)O)c1Cl,inactive
7,CC1(C)C(C=C(Cl)Cl)C1C(=O)OC(C#N)c1cccc(Oc2ccccc2)c1 (stereo not given),inactive
8,Clc1nc(Cl)nc(Nc2ccccc2Cl)n1,inactive
9,CN/C(=N\[N+](=O)[O-])NCc1cnc(Cl)s1,inactive
10,CC1(C)C(C(=O)OC(C#N)c2cccc(Oc3ccccc3)c2)C1(C)C (stereo not given),inactive
11,Cc1c(COC(=O)[C@@H]2[C@H](/C=C(\Cl)C(F)(F)F)C2(C)C)cccc1-c1ccccc1,inactive
12,CCOP(=O)(OCC)Oc1nc(Cl)c(Cl)cc1Cl,inactive
13,C=CCOC(=O)C(C)(C)OC(=O)c1cc(-n2c(=O)cc(C(F)(F)F)n(C)c2=O)ccc1Cl,inactive
14,COC(=O)N(C(=O)N1CO[C@@]2(C(=O)OC)Cc3cc(Cl)ccc3C2=N1)c1ccc(OC(F)(F)F)cc1,inactive
15,CNC(=O)N(C)c1nnc(C(C)(C)C)s1,inactive
